Reference: PubChem BioAssay AID2129 (The Scripps Research Institute Molecular Screening Center, 2009)
Among all 320,000 compounds or so, about 2,200 (0.69%) were called active. The entries come from a sample that favours actives as a whole. A number with no mark means an inactive call.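 Rule for the calls: active = inhibition above the mean of all tested compounds plus 3 SD, cutoff set per campaign (cut at about 30% in these data); inactive = the rest.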

The compounds below were run against Bcl-2-like protein 1 (Homo sapiens) (UniProt Q07817) (assay: Bcl-xL/Bim BH3 interaction blockers – biochemical, fluorescence polarization, HTS, primary screen (AID 2129;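 note: 0% = DMSO wells and 100% = unlabeled Bim-BH3 peptide competitor; inhibitors lower millipolarization by displacing the labeled peptide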)). Conditions: GST-Bcl-xL / FITC-Bim BH3 peptide fluorescence polarization; at 10.9 µM; active compounds read high.
Chain of Bcl-2-like protein 1 (Homo sapiens) (Q07817 whole entry, looked up): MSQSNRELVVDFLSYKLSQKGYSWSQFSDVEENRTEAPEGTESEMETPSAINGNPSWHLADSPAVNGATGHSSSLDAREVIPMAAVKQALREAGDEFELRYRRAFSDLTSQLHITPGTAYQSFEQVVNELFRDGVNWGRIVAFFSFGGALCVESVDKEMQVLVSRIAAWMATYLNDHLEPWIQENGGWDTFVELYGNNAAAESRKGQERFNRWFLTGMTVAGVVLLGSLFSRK

SMILES	inhibition
Cc1cccc(NC(=O)OC2CN3CCC2CC3)c1 (stereo not given)	-2.32%
Cc1ccc(N(C)C(=O)Oc2cccc3ccc(C)nc23)cc1	0.48%
Cc1cc(/C=C2/C(=O)NC(=O)N(Cc3ccco3)C2=O)c(C)n1-c1ccc(C(=O)O)cc1	-1.1%
COc1cccc(N2C(=O)NC(=O)/C(=C\c3cn(C)c4ccccc34)C2=O)c1	36.2% (active)
COc1ccc(CN2C(=O)NC(=O)/C(=C\c3ccc(OC)c(OC)c3OC)C2=O)cc1	-7.16%
NCCc1c[nH]c2ccc(O)cc12	4.75%
CCNc1nc2[nH]c(=O)c3c(c2s1)OC(N)=C(C#N)C3c1cccs1 (stereo not given)	30.4% (active)
O=c1c2ccccc2nc(/C=C/c2ccc(F)cc2)n1-c1ccccc1O	0.24%
CC(=NC1CCN(Cc2ccccc2)CC1)c1c(O)n(C)c(=O)n(C)c1=O	14.7%
N#CC1=C(N)Oc2c(c(=O)oc3ccccc23)C1c1ccccc1OC(=O)c1cccs1 (stereo not given)	3.02%
Cc1ccc(-n2c(O)c(C=NCC3CCCO3)c(=O)[nH]c2=O)c(C)c1 (stereo not given)	-2.2%
COc1ccc(N2C(=O)/C(=C/c3ccco3)C(=O)NC2=S)cc1	32.5% (active)
Cc1ccccc1N1C(=O)NC(=O)/C(=C\c2cc(C)n(C)c2C)C1=O	2.98%
Cc1ccc2c(c1)C1CN(C)CCC1N2C(=O)Cn1nnc(-c2ccccc2F)n1 (stereo not given)	4.75%
O=C1NC(=O)N(c2ccccc2)C(=O)/C1=C/c1ccc([N+](=O)[O-])s1	26.3%
